Experimental data taken from the supplement of paper PMC6555819.

Tests used:
Experiment in all cases: PBM binding z-score (relative to random genomic background probes); higher = stronger binding; sequences stand for … in GC…GCGATTGACAGCGTAGAATGAAGG
[1] = system: FXR:RXRa (NR concentration 270 nM, RXRa partner concentration 90 nM)
Method in brief: (§1)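 Ligand-free nuclear receptor dimers were applied to custom Agilent 4×180K protein-binding microarrays whose double-stranded probes carried direct-repeat seeds, single-nucleotide variants, half-site ablations and random human genomic background sequences in 34-nt variable regions. Incubation lasted 1 h. Binding z-scores were computed against the random background probes from regression-normalized fluorescence.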

[2] = system: LXRa:RXRa (NR concentration 270 nM, RXRa partner concentration 90 nM)
Method in brief: as §1

[3] = system: LXRa homodimer (NR concentration 270 nM)
Method in brief: as §1

[4] = system: LXRb:RXRa (NR concentration 270 nM, RXRa partner concentration 90 nM)
Method in brief: as §1

[5] = system: LXRb homodimer (NR concentration 270 nM)
Method in brief: as §1

[6] = system: PPARa:RXRa (NR concentration 270 nM, RXRa partner concentration 90 nM)
Method in brief: as §1

[7] = system: PPARg:RXRa (NR concentration 180 nM, RXRa partner concentration 90 nM)
Method in brief: as §1

[8] = system: PPARg:RXRa 270nM:90nM, anti-RXR (NR concentration 270 nM, RXRa partner concentration 90 nM)
Method in brief: as §1

[9] = system: PPARg:RXRa 30nM:10nM, anti-RXR (NR concentration 30 nM, RXRa partner concentration 10 nM)
Method in brief: as §1

[10] = system: PPARg:RXRa 90nM:30nM, anti-RXR (NR concentration 90 nM, RXRa partner concentration 30 nM)
Method in brief: as §1

[11] = system: PPARg:RXRa DBDmut IVT, anti-RXR (DBD mutation: RXRa K156A/R161A, NR concentration 270 nM, RXRa partner concentration 90 nM)
Method in brief: as §1

[12] = system: PPARg:RXRa IVT, anti-PPARg (NR concentration 270 nM, RXRa partner concentration 90 nM)
Method in brief: as §1

[13] = system: PPARg DBDmut:RXRa IVT, anti-PPARg (DBD mutation: PPARg1 K132A/R137A, NR concentration 270 nM, RXRa partner concentration 90 nM)
Method in brief: as §1

[14] = system: PPARg DBDmut IVT, anti-PPARg (DBD mutation: PPARg1 K132A/R137A, NR concentration 270 nM)
Method in brief: as §1

[15] = system: PPARg homodimer (NR concentration 180 nM)
Method in brief: as §1

[16] = system: PXR:RXRa (NR concentration 270 nM, RXRa partner concentration 90 nM)
Method in brief: as §1

[17] = system: PXR homodimer (NR concentration 270 nM)
Method in brief: as §1

[18] = system: RARa:RXR (NR concentration 270 nM, RXRa partner concentration 90 nM)
Method in brief: as §1

[19] = system: RARa homodimer (NR concentration 270 nM)
Method in brief: as §1

[20] = system: RARb:RXRa (NR concentration 270 nM, RXRa partner concentration 90 nM)
Method in brief: as §1

Sequence | PBM binding z-score [1] | PBM binding z-score [2] | PBM binding z-score [3] | PBM binding z-score [4] | PBM binding z-score [5] | PBM binding z-score [6] | PBM binding z-score [7] | PBM binding z-score [8] | PBM binding z-score [9] | PBM binding z-score [10] | PBM binding z-score [11] | PBM binding z-score [12] | PBM binding z-score [13] | PBM binding z-score [14] | PBM binding z-score [15] | PBM binding z-score [16] | PBM binding z-score [17] | PBM binding z-score [18] | PBM binding z-score [19] | PBM binding z-score [20]
ATATGTAGGTGAGCTGGGGTCATTCAGACTAGGC | 4.23 | 3.62 | 0.762 | 4.15 | 0.598 | 5.85 | 7.13 | 5.75 | 3.65 | 5.74 | 7.57 | 7.41 | 3.98 | 2.99 | 1.94 | 6.35 | 3.01 | 5.85 | 0.796 | 3.08
TTACCAAGGTGAGCTGAGGTCGTTCATCCAACTC | 1.08 | 1.32 | 0.0661 | 0.862 | -1.08 | 1.68 | 0.347 | 1 | 0.0261 | 0.463 | 1.05 | 2.17 | -0.164 | -0.434 | -0.159 | 5.33 | 0.906 | 1.82 | -0.552 | 1.74
AGTCAAAGTTCAGGACGCGGTAACGTAAAGCACG | 3.88 | 3.44 | 1.09 | 1.68 | 0.0515 | 3.08 | 4.39 | 4.71 | 1.96 | 3.51 | -0.435 | 1.23 | -0.53 | -0.304 | 1.62 | 2.37 | 0.876 | 2.21 | 0.353 | 4.19
ATATGTAGGTTAAGAGTCATTCAGGTTGGTTCGC | 0.855 | 1.47 | 0.703 | 1.18 | 0.774 | 4.58 | 8.36 | 7.68 | 6.62 | 8.28 | 7.43 | 7.13 | 1.39 | 1.44 | 2 | 1.5 | 0.614 | 1.5 | 1.72 | 1.42
ATCGAAAGATCGAAGGTGAGTATACCCACCCGAA | 0.128 | -0.167 | -0.351 | -0.103 | -0.379 | 0.477 | 0.73 | 0.539 | 0.2 | 0.266 | -0.781 | 0.354 | -0.115 | -0.0294 | -0.0886 | 0.0692 | -0.598 | 0.121 | 0.67 | 0.215
CATACAGGGTCAGCTAGGCCAGAATAGGGACGGC | 4.83 | 3.22 | -0.0324 | 2.38 | -0.0852 | 4.55 | 3.66 | 3.09 | 0.879 | 2 | 0.915 | 2.41 | 0.965 | 0.203 | 0.999 | 2.22 | 0.0161 | 2.91 | 0.818 | 4.16
CGAACTAGGTCATTGACAGGACAGGGAATAGTAA | 4.56 | 2.81 | 0.225 | 1.82 | -0.158 | 4.65 | 7.57 | 6.18 | 4.13 | 5.76 | 8.02 | 8.21 | 2.18 | 1.03 | 1.49 | 1.43 | 0.107 | 2.22 | 0.195 | 3.69
TTAGACAGGTGAAGGTAACTCAGGTACGCAGTCG | 0.437 | 1.75 | -0.26 | 0.818 | -0.0711 | 1.07 | 0.825 | 1.33 | 1.9 | 1.54 | 1.15 | 1.49 | 1.36 | 0.841 | 0.811 | 0.344 | -0.00345 | 0.387 | 0.607 | 0.951
CGTCCAAGGTCAATGCTAAGTCAGTGAAAGCATT | 6.87 | 4.59 | 0.722 | 3.58 | 0.637 | 4.73 | 3.59 | 4.12 | 0.983 | 2.55 | 2.98 | 3.34 | 0.647 | -0.584 | 2.4 | 3.51 | 0.823 | 4.32 | 0.642 | 5.01
ATCTCTAGGTAACCAACTTCAGTGAATGCCGAAC | 0.38 | 0.07 | 0.43 | 0.199 | 1.07 | 0.378 | 0.531 | 0.519 | 0.321 | 0.666 | 4.05 | 2.98 | 1.39 | 1.39 | 0.412 | -0.17 | 0.34 | 0.0512 | 0.816 | 0.248
CGTCCAAGGTCAGCAGGTCATTGAAAGCGACGTG | 6.58 | 4.67 | 1.51 | 3.86 | -0.214 | 5.46 | 5.09 | 4.94 | 1.14 | 3.42 | 2.83 | 3.78 | 0.265 | -0.0575 | 3.28 | 4.51 | 0.829 | 5.89 | 0.397 | 5.51
TCGAGTAGGTTAGTCGGGGCAATCAGCCAACATA | 0.297 | -0.165 | -0.263 | 0.224 | -1.01 | 0.796 | 0.0628 | 0.946 | 1.01 | 0.797 | 2.37 | 2.34 | -0.202 | -1.1 | -0.0632 | 0.138 | -0.459 | 0.453 | -0.959 | 0.473
TCTGCTAGGCCAGTTGGTCAGCTAACGAGCTGCC | -3.09 | -0.955 | -1.26 | -1.27 | -0.666 | -0.606 | -1.07 | 0.229 | 0.768 | 0.446 | 0.789 | 0.538 | -0.123 | -0.684 | -2.67 | -0.743 | -1.82 | -0.933 | -1.48 | 0.442
AATACAGGGACACTAGGCCAGAGTAGGTACGAAT | -0.211 | -0.375 | -0.0605 | -0.483 | -0.0261 | -0.00279 | 0.846 | 0.394 | 0.113 | 0.294 | 0.603 | 1.52 | 0.579 | 0.0521 | -0.62 | -0.635 | 0.0323 | -0.555 | -0.036 | 0.688
